From PubChem BioAssay
Values joined by “and” are separate entries in the source; they are usually repeats but may differ in a detail not shown here. Equal entries are not always repeated. Active and inactive are the calls of the source. Unless noted, the rule behind the calls is not given here.

Experiments:
[1] = system: Wnt5a (protein binding on small-molecule microarray); experiment: small molecules binding Wnt5a protein – biophysical, small-molecule microarray, 635/667 nm fluorescence, primary screen (AID 1142); conditions: 635 nm fluorescence, higher = more signal;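 note: fluorescence read at 667 nm with signal to noise per printed feature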
[2] = ATP-based viability of Huh7 replicon cells – cell-based, CellTiter-Glo luminescence, basal, 48 h, cytotoxicity control for HCV replication inhibitor project, primary screen (AID 1143); conditions: higher = more signal, called active from +8 up or from −8 down;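 note: Huh7 hepatoma cells carrying a hepatitis C replication reporter with no stimulus; test concentration not given here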
[3] = Pseudomonas biofilm growth suppression – PAO1 strain, BacTiter-Glo luminescence, LB-PBS, primary screen (AID 1144); conditions: P. aeruginosa PAO1 biofilm, 12 h, higher = more signal
[4] = basal CRE-LacZ reporter activity in PC12 – cell-based, unstimulated, primary screen (AID 1145); conditions: no forskolin, luminescence, 4.5 h, higher = more signal, called active from +8 up or from −8 down
[5] = forskolin-driven CRE-LacZ activity in PC12 – cell-based, CRE-LacZ reporter, forskolin-stimulated, primary screen (AID 1146); conditions: luminescence, 4.5 h, higher = more signal, called active from +8 up or from −8 down;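 note: PC12 cells with 6xCRE LacZ reporter stimulated by forskolin 10 µM; beta-galactosidase reporter signal reflecting CREB driven transcription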
[6] = biological target: Streptavidin (Streptomyces avidinii) (UniProt P22629); experiment: compounds binding control protein streptavidin – biophysical, small-molecule microarray, 635/667 nm fluorescence, artefact control for SMM compound annotation, primary screen (AID 1147); conditions: higher = more signal;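 note: signal reflects streptavidin binding to arrayed compounds as a control protein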
Chain of Streptavidin (Streptomyces avidinii) (P22629 whole entry, looked up): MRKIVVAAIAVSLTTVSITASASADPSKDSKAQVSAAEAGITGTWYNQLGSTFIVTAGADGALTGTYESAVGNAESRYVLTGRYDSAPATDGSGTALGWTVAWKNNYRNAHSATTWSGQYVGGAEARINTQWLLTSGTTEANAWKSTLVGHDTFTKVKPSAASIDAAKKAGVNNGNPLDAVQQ

[7] = probe aInhba binding on compound microarray – biochemical, small-molecule microarray, 635/667 nm fluorescence, primary screen (AID 1148); conditions: higher = more signal;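 note: score merges 667nm spot fluorescence with signal-to-noise for antibody binding to printed compounds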
Torsin-1A (Homo sapiens) [8] = biological target: Torsin-1A (Homo sapiens) (UniProt O14656); experiment: TOR1A wild-type binding on microarray – cell lysate, small-molecule microarray, lysate, 635/667 nm, primary screen (AID 1149); conditions: COS7 hTOR1A-WT lysate, 635 nm fluorescence, higher = more signal
Chain of Torsin-1A (Homo sapiens) (O14656 whole entry, looked up): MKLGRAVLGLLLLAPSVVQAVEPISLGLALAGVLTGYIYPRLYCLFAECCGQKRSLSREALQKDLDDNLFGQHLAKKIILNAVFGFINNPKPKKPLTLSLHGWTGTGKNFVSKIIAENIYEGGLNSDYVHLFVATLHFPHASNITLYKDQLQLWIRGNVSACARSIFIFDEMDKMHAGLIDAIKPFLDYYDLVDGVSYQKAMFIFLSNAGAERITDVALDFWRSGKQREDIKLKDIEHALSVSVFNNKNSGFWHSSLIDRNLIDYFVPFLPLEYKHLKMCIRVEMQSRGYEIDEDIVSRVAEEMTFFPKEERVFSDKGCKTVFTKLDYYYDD

Torsin-1A (Homo sapiens) [9] = biological target: Torsin-1A (Homo sapiens) (UniProt O14656); experiment: torsin A mutant lysate binding on microarrays – cell lysate, small-molecule microarray, COS7 lysate, 635/667 nm fluorescence, primary screen (AID 1150); conditions: COS7 hTOR1A mutant lysate, 635 nm fluorescence, higher = more signal;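 note: score pools 667 nm emission and signal to noise measuring lysate protein binding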
[10] = system: Sonic hedgehog protein (Shh); experiment: Sonic hedgehog microarray binding compounds – biochemical, small-molecule microarray, 635/667 nm fluorescence, primary screen (AID 1151); conditions: 635 nm fluorescence, higher = more signal;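 note: Shh protein binding to compounds spotted on small-molecule microarray slides; score combines spot fluorescence intensity with signal-to-noise across triplicate slides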
[11] = optical density shifts of acrAB sulA E. coli – strain DRC41, OD650, 48 h, E. coli filamentation inducer project, primary screen (AID 1152); conditions: higher = more signal, called active from +8 up or from −8 down;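 note: E. coli MC1000 strain DRC41 lacking acrAB efflux pump and sulA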
[12] = probe aLefty1 binding on compound microarray – biochemical, small-molecule microarray, 635/667 nm fluorescence, primary screen (AID 1153); conditions: higher = more signal;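 note: score merges spot fluorescence with signal-to-noise ratio from the scanned slide images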
[13] = plasmodial surface anion channel blockers, osmotic lysis – cell-based, P. falciparum Indochina, OD700, 1 h, primary screen (AID 1154); conditions: P. falciparum Indochina infected RBC osmotic lysis, higher = more signal, called active from +8 up or from −8 down
[14] = plasmodial surface anion channel blockers, osmotic lysis – cell-based, P. falciparum Indochina, OD700, 2 h, primary screen (AID 1155);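 note: lysis reports solute entry through the parasite surface anion channel PSAC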; conditions: P. falciparum Indochina infected erythrocytes, higher = more signal, called active from +8 up or from −8 down
[15] = changes in parasitized red cell lysis, either direction – P. falciparum Indochina, OD700, 3 h, PSAC antagonist project, primary screen (AID 1156); conditions: P. falciparum-infected erythrocytes, osmotic lysis, higher = more signal, called active from +8 up or from −8 down
[16] = plasmodial surface anion channel blockers, osmotic lysis – cell-based, P. falciparum Indochina, OD700, 18 h, primary screen (AID 1157); conditions: P. falciparum Indochina infected erythrocytes, osmotic lysis OD700, 18 h; higher = more signal, called active from +8 up or from −8 down
[17] = S6 kinase pathway phospho-S6 level changes – cell-based, A549, cytoblot, luminescence, serum-stimulated, primary screen (AID 1158); conditions: 5 h, higher = more signal;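 note: serum-stimulated A549 lung adenocarcinoma cells; signal is phosphorylated S6 detected by cytoblot immunostaining with HRP secondary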
[18] = biological target: NADPH oxidase 2 (Homo sapiens) (UniProt P04839); experiment: compounds shifting NOX2 Amplex Red fluorescence – cell-based, HEK293-NOX2, PMA-stimulated, NOX inhibitor project, primary screen (AID 1159); conditions: 45 min, higher = more signal, called active from +8 up or from −8 down; note: test concentration not given here
Chain of NADPH oxidase 2 (Homo sapiens) (P04839 whole entry, looked up): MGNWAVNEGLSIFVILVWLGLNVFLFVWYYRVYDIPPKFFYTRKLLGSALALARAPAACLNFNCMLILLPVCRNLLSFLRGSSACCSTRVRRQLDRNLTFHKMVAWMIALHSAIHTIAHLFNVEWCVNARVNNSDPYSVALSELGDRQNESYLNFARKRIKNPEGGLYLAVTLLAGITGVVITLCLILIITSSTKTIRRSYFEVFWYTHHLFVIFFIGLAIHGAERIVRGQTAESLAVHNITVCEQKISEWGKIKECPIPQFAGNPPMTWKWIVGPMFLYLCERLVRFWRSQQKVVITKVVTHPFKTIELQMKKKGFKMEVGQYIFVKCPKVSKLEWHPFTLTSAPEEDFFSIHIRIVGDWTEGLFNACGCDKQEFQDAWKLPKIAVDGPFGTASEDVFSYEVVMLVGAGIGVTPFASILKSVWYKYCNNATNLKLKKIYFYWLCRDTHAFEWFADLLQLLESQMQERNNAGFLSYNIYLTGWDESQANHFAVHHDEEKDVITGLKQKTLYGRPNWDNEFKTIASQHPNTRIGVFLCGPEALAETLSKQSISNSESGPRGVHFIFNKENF

[19] = biological target: NADPH oxidase 4 (Homo sapiens) (UniProt Q9NPH5); experiment: compounds shifting NOX4 Amplex Red fluorescence – cell-based, HEK293-NOX4, tetracycline-induced, NOX inhibitor project, primary screen (AID 1160); conditions: HEK293-NOX4, Amplex Red H2O2 fluorescence, 45 min; higher = more signal, called active from +8 up or from −8 down
Chain of NADPH oxidase 4 (Homo sapiens) (Q9NPH5 whole entry, looked up): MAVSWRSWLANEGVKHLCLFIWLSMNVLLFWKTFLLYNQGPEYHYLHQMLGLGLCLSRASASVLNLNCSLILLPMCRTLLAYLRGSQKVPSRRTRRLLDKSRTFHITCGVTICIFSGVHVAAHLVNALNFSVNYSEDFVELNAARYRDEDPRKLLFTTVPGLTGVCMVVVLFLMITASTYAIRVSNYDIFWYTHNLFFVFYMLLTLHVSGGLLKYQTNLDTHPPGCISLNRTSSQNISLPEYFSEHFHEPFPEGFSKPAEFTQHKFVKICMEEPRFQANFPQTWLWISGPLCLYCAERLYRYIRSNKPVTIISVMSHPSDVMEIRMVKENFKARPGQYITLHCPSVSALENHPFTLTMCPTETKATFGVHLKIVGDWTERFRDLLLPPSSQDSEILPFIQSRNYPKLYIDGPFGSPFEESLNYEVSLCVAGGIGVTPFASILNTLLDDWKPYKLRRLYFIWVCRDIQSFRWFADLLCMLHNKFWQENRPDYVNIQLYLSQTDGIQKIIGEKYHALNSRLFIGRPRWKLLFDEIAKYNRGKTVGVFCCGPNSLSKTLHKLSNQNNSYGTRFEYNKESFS

[20] = biological target: NADPH oxidase 5 (Homo sapiens) (UniProt Q96PH1); experiment: compounds shifting NOX5 Amplex Red fluorescence – cell-based, HEK293-NOX5, NOX inhibitor project, primary screen (AID 1161); conditions: HEK293-NOX5, ionomycin, 45 min, higher = more signal
Chain of NADPH oxidase 5 (Homo sapiens) (Q96PH1 whole entry, looked up): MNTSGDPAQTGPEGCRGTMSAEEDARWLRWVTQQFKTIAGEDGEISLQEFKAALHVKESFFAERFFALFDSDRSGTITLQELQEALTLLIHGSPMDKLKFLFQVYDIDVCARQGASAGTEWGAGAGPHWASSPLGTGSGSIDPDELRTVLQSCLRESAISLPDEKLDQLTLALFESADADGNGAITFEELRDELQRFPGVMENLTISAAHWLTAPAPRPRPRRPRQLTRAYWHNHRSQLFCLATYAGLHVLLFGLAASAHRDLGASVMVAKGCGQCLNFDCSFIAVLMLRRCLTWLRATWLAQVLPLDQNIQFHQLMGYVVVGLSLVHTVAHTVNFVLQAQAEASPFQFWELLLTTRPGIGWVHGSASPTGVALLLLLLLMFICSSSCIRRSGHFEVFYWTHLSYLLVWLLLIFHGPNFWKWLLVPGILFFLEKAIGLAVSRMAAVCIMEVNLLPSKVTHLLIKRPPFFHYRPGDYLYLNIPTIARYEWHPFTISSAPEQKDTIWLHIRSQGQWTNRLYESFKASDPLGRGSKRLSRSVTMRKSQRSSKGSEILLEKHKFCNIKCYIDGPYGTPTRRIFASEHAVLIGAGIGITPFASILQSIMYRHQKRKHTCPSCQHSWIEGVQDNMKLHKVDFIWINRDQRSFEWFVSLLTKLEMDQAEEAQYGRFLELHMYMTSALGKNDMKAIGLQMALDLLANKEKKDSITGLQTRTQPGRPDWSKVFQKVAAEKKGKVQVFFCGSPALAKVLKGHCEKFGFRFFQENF

Row | SMILES | composite z-score [1] | z-score [2] | z-score [3] | z-score [4] | z-score [5] | composite z-score [6] | composite z-score [7] | composite z-score (Torsin-1A (Homo sapiens) [8]) | composite z-score (Torsin-1A (Homo sapiens) [9]) | composite z-score [10] | z-score [11] | composite z-score [12] | z-score [13] | z-score [14] | z-score [15] | z-score [16] | z-score [17] | z-score [18] | z-score [19] | z-score [20]
1 | C[N+](C)(C)CCCCCCNC(=O)[C@H]1C[C@H]2C(=O)N[C@@H](CCCC[N+](C)(C)C)C(=O)N2[C@H]1c1cccc(OCCO)c1 | 0.138 and 0.215 | -0.153 (inactive) and 0.0096 (inactive) | -0.454 (inactive) and 0.221 (inactive) | -0.532 (inactive) and -1.09 (inactive) | 0.323 (inactive) and -0.622 (inactive) | -0.621 and 0.0935 | 0.298 and 0.135 | 0.765 and 1.27 | 1.11 and 0.354 | 1.98 and 1.79 | 1.06 (inactive) and -0.391 (inactive) | 0.212 and 1.06 | 3.2 (inactive) and 3.03 (inactive) | 1.03 (inactive) and 1.07 (inactive) | 0.0478 (inactive) and -2.4 (inactive) | 0.448 (inactive) and 0.301 (inactive) | -0.0981 and -0.617 | -0.142 (inactive) and -0.0849 (inactive) | 0.566 (inactive) and 0.746 (inactive) | 0.749 and 0.86
2 | C[C@@H]1CC[C@H]2C(=O)N3[C@@H](CC[C@@H](C)[C@@H]3c3ccc(-c4ccco4)cc3)C(=O)N2[C@H]1c1ccc(-c2ccco2)cc1 | 0.178 and 0.544 | 0.234 (inactive) and 0.563 (inactive) | 0.598 (inactive) | -0.165 (inactive) and 0.651 (inactive) | 0.371 (inactive) and -0.248 (inactive) | 1.33 and 2.14 | 0.0006 and 0.0895 | 0.967 and 2.1 | 0.411 and 1.47 | 1.44 and 1.19 | -0.581 (inactive) and 0.529 (inactive) | 0.0927 and 0.38 | 0.91 (inactive) and 0.469 (inactive) | -0.0315 (inactive) and -0.262 (inactive) | 0.0919 (inactive) and 1.71 (inactive) | -0.364 (inactive) and -0.853 (inactive) | -0.146 and -0.115 | 0.331 (inactive) and 0.931 (inactive) | -1.03 (inactive) and 0.685 (inactive) | -0.273 and -1.03
3 | C=CCN(CCCCC)C(=O)C1N(c2ccc(CCO)cc2)C(=O)C2C(C(=O)O)C3C=CC21O3 (stereo not given) | -0.479 and -0.327 | -0.641 (inactive) and -0.552 (inactive) | 0.839 (inactive) and 0.128 (inactive) | -0.48 (inactive) and -0.619 (inactive) | 0.589 (inactive) and -0.601 (inactive) | -1.64 and -1.36 | -0.206 and 0.789 | -1.94 and -0.448 | 0.101 and -1.53 | -0.568 and 2.02 | -0.202 (inactive) and 0.216 (inactive) | -0.0099 and 0.0736 | 1.47 (inactive) and 1.68 (inactive) | 0.351 (inactive) and 0.438 (inactive) | -0.148 (inactive) and -0.54 (inactive) | 0.0385 (inactive) and 0.356 (inactive) | 1.15 and 0.435 | 1.21 (inactive) and 0.745 (inactive) | 0.564 (inactive) and 0.124 (inactive) | 0.698 and 0.836
